OPRM1-OPRD1 ag: agonists of human mu-delta opioid receptor heterodimerization | cells, OPRM1-OPRD1 heterodimerization, luminescence | activation, % at 9.3 µM | 0.3% of 340,000 active
Target sequence (P35372 whole entry, looked up): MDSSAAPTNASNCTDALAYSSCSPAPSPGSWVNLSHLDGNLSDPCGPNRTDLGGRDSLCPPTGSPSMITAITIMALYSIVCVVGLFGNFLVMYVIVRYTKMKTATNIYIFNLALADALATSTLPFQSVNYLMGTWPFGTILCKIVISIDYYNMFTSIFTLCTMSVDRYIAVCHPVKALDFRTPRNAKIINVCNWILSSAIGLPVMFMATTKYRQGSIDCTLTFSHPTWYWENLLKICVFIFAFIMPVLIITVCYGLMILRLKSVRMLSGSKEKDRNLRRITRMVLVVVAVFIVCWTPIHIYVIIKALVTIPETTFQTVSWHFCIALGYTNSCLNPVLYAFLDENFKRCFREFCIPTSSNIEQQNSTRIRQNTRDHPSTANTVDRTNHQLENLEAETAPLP
Target sequence (P41143 whole entry, looked up): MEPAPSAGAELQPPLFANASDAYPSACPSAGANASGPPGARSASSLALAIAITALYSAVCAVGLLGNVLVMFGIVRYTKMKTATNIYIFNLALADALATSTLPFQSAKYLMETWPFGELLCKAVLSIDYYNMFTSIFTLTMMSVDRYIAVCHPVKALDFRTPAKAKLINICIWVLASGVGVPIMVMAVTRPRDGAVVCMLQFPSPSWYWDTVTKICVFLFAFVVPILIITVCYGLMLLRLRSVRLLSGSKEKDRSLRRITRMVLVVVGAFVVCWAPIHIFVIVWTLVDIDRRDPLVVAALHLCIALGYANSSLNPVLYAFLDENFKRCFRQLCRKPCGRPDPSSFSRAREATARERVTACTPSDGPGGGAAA
MOR-DOR inv ag: mu-delta opioid heterodimer inverse agonism. 0.21% of 340,000 active. inhibition, % at 9.3 µM. P35372+P41143. cell-based MOR-DOR heterodimer luminescence. AID 504357; in the data active means inhibition above about 22%, passing the limit was not always enough
HTR5A inv ctr: HTR5A inverse agonism, opioid heterodimer counter-screen. P47898. HTR5A cell line, luminescence. inhibition, % at 9.3 µM. 0.083% of 340,000 active; in the data active means inhibition mostly above about 23%, no sharp cut-off; inactive means mostly below about 18%
HTR5A ag: counter-screen for OPRM1-OPRD1 agonists: human HTR5A agonism | P47898 | HTR5A agonist assay, luminescence, cell-based | activation, % at 9.3 µM | 0.61% of 340,000 active; in the data active means activation mostly above about 9.5%, no sharp cut-off; inactive means mostly below about 7.6%
MOR-DOR ag conf: confirmation of human OPRM1-OPRD1 heterodimerization agonists; activation, % at 9.3 µM; cells, MOR-DOR heterodimerization, luminescence complementation; shares compounds with OPRM1-OPRD1 ag; 45% of 830 active
HTR5A ag counter: HTR5A agonism, opioid heterodimer counter-screen; 8% of 830 active; AID 504905; shares compounds with OPRM1-OPRD1 ag; activation, % at 9.3 µM; HTR5A agonist counterscreen, cell luminescence; in the data active means activation above about 17%
Each line names hits and unclear results; the compound was inactive in the other large screens (follow-up assays come after a bar, where shown). Rows were chosen to be rich in hits. Some 1.1% of all compounds tested hit in one or more screens of this group. Unless noted, no stated cut-off is given here; in the data, active means activation above about 18%; inactive means the rest.

CCOC(=O)C1(CC2CC2)CCN(Cc2cn[nH]c2-c2cccc(F)c2)CC1	none
Cc1ccc(Cl)cc1NC(=O)CNCC(c1ccccc1)N(C)C (stereo not drawn)	OPRM1-OPRD1 ag 50 | MOR-DOR ag conf 76 | HTR5A ag counter inactive
COc1cccc(C(=O)OCC(=O)N2CCc3ccccc3C2)c1	none
CC(c1ccccc1)N1CCC(CNC(=S)Nc2cccc(Cl)c2)C1 (stereo not drawn)	OPRM1-OPRD1 ag 19 | MOR-DOR ag conf inactive | HTR5A ag counter 28
Cc1ccc(S(=O)(=O)N2CCCCC2c2cccnc2)c(C)c1C (stereo not drawn)	HTR5A ag 13
Cc1cc(C)c(-c2cc(C(=O)Nc3cc(C)ccc3C)[nH]n2)c(O)c1	OPRM1-OPRD1 ag 20 | MOR-DOR ag conf inactive | HTR5A ag counter inactive
COc1ccc(/C(C)=N/Nc2nncc3ccccc23)cc1	none
COc1ccc(N(C(=O)CCl)C(C(=O)NC2CCCCC2)c2cccnc2)cc1 (stereo not drawn)	none
c1ccc(CCNc2ccnc3cc4ccccc4cc23)cc1	OPRM1-OPRD1 ag 32 | MOR-DOR ag conf 24 | HTR5A ag counter inactive
O=C1OCCC1Sc1nnc(-c2ccccc2Cl)n1Cc1ccccc1 (stereo not drawn)	none
O=C1CSC(=S)N1Cc1cccs1	none
CCC1=[N+](CC(=O)c2ccc(Br)cc2)CCn2c(C)ccc21	HTR5A ag 12
Oc1ccccc1N1CCN(C(c2ccccc2)c2ccccc2)CC1	OPRM1-OPRD1 ag 26.6 | MOR-DOR ag conf 23.4 | HTR5A ag counter inactive
CCOC(=O)c1c(NC(=O)CN2CCN(S(=O)(=O)c3cc(Cl)ccc3Cl)CC2)sc(C(=O)N(C)C)c1C	OPRM1-OPRD1 ag 18 | MOR-DOR ag conf inactive | HTR5A ag counter inactive
Cc1ccc(-n2cccn2)c(CN2CCC(CO)(CCc3ccccc3)CC2)c1	OPRM1-OPRD1 ag 29 | MOR-DOR ag conf inactive | HTR5A ag counter inactive
CCOc1ccc(Nc2c3ccccc3nc3ccccc23)cc1	OPRM1-OPRD1 ag 19.6 | MOR-DOR ag conf 37.0 | HTR5A ag counter inactive
C=CCn1c(N)c(C(=O)OC(C)CC)c2nc3ccccc3nc21 (stereo not drawn)	none
Cn1c2ccccc2c2nnc(NN)nc21	none
NS(=O)(=O)c1ccc(NC(=O)COC(=O)Cc2c[nH]c3ccccc23)cc1	none
CCCn1cc(CN2CCC(n3nccc3NC(=O)C(OC)c3ccccc3)CC2)c(C)n1 (stereo not drawn)	none
OC(CNC1CCCc2ccccc21)COc1c(Cl)cccc1Cl (stereo not drawn)	OPRM1-OPRD1 ag 20 | MOR-DOR ag conf inactive | HTR5A ag counter inactive
Cn1c(-c2c(N)n(CCc3ccccc3)c3nc4ccccc4nc23)nc2ccccc21	OPRM1-OPRD1 ag 250 | MOR-DOR ag conf 235 | HTR5A ag counter inactive
O=C(Nc1ccccc1N1CCOCC1)c1ccc2nc[nH]c2c1	OPRM1-OPRD1 ag 19 | MOR-DOR ag conf inactive | HTR5A ag counter inactive
COc1cccc(-n2nc(C(N)=O)c(O)cc2=O)c1	none
COc1cc2c(cc1NC(=O)C(C)Sc1ccc(NC(C)=O)cc1)oc1ccccc12 (stereo not drawn)	OPRM1-OPRD1 ag 20 | MOR-DOR ag conf inactive | HTR5A ag counter inactive
COC(=O)C1CCN(C(=O)COC(=O)c2cc([N+](=O)[O-])ccc2N2CCOCC2)CC1	none
COc1cc2c(cc1OC)CN(C(=O)Nc1ccccc1)CC2	OPRM1-OPRD1 ag 60.5 | MOR-DOR ag conf inactive | HTR5A ag counter inactive
CN(C)CCCN(C(=O)c1ccc(Br)s1)c1nc2cc3c(cc2s1)OCCO3	OPRM1-OPRD1 ag 35 | MOR-DOR ag conf 93 | HTR5A ag counter inactive
Cc1cccn2cc(-c3ccc(NC(=O)Cc4ccccc4)cc3)nc12	OPRM1-OPRD1 ag 39, HTR5A ag 17 | MOR-DOR ag conf inactive | HTR5A ag counter inactive
COc1ccccc1OCC(=O)N1CCN(C(=O)c2ccco2)CC1	none
COc1ccc(-c2noc(CCC(=O)N3CCN(c4cccc(C)c4C)CC3)n2)cc1	none
c1ccc(CN2CCN(C(c3ccccc3)c3ccccc3)CC2)cc1	OPRM1-OPRD1 ag 26.2 | MOR-DOR ag conf 19.2 | HTR5A ag counter inactive
COc1ccc(NC(=O)CN(C)CC(=O)Nc2ccc3c(c2)CCC3)cc1	none
Cc1nn(C(C)C(=O)c2cccc(Cl)c2)c(C)c1[N+](=O)[O-] (stereo not drawn)	none
CC(=O)c1ccc(NC(=O)CN2CCN(S(=O)(=O)c3ccc4ccccc4c3)CC2)cc1	none
CCCN1CCN(CCCNC(=O)C(CC)n2nc(C)c3sc4ccccc4c3c2=O)CC1 (stereo not drawn)	HTR5A ag 10
O=[N+]([O-])c1ccc(N2CCN(CCO)CC2)cc1Sc1nc2ccccc2[nH]1	OPRM1-OPRD1 ag 19 | MOR-DOR ag conf inactive | HTR5A ag counter 17
Cc1cccn2c(CNCCc3ccco3)c(C(=O)N3CCOCC3)nc12	none
Cc1ccc(NC(=O)Nc2sc(=S)n(C)c2C)cc1	none
CCN(CC)CCN(C(=O)c1ccc2c(c1)OCCO2)c1nc2ccc(C)cc2s1	none
Nc1ncc2[nH]c(N)nc2n1	none
O=C(Nc1ccc(-c2noc(COc3ccccc3Cl)n2)cc1)c1ccco1	HTR5A ag 12
CCOC(=O)c1c(NC(=O)CCl)sc(CN(C)C)c1-c1ccccc1	none
Cc1ccnc2nc(C(=O)OCC(=O)N(Cc3ccccc3)C(C)C)nn12	none
COC(=O)c1c(NC(=O)C2COc3ccccc3O2)sc2c1CCN(C(C)=O)C2 (stereo not drawn)	none
O=C(COC(=O)CC1CCCC1)Nc1cccc(F)c1	OPRM1-OPRD1 ag 323 | MOR-DOR ag conf inactive | HTR5A ag counter inactive
Cc1ccc(S(=O)(=O)c2nc(Nc3ccccc3)sc2Cl)cc1	none
Cc1ccc(N2CC(C(=O)OCC(=O)c3ccc(F)cc3)CC2=O)cc1 (stereo not drawn)	none
CCCN1CCC(N(CCc2ccccc2)Cc2ccccc2)CC1	none
O=C1C=CC(=O)c2c(O)c(N3CCN(CCOCCO)CC3)c(Br)c(O)c21	OPRM1-OPRD1 ag 25 | MOR-DOR ag conf inactive | HTR5A ag counter inactive
COc1ccc(C(=O)CC(SCC(NC(C)=O)C(=O)O)c2ccc(Cl)cc2)cc1OC (stereo not drawn)	none
CCOC(=O)c1nnn(CC(=O)N2N=C(c3cc(C)ccc3C)CC2c2ccc(OC)cc2)c1C(=O)OCC (stereo not drawn)	OPRM1-OPRD1 ag 20 | MOR-DOR ag conf inactive | HTR5A ag counter 62
CCCN1C(=O)c2ccccc2NC1c1ccc(OC)c(CSc2ccccn2)c1 (stereo not drawn)	OPRM1-OPRD1 ag 22 | MOR-DOR ag conf inactive | HTR5A ag counter inactive
